Results from ChEMBL document CHEMBL4513216, “Probing the Open Global Health Chemical Diversity Library for Multistage-Active Starting Points for Next-Generation Antimalarials” (ACS Infect Dis, 2020).
In all, about 69,000 compounds went through this assay and about 8,600 (12%) showed an effect of 50% or more. What follows is part of a selection rich in strong results, with near analogues and random picks from the rest.

tested on: Plasmodium berghei; assay: Screen against P. berghei liver stage (PbLuc), transformed with Luciferase, at 10uM; format: functional, HepG2; conditions: tested at 10 uM

In order of rising INHIBITION:
1. CCn1ncc2c1C(COC)CN(Cc1cccnc1)C2 (stereo unspecified)  -67.6%
2. CC(C)Cc1cc(C(=O)NCC2CCCN(Cc3ccco3)C2)on1 (stereo unspecified)  -63.8%
3. CCn1cc(C(=O)N2CCOCC2)cn1  -60.9%
4. Cc1noc(C)c1CNCC1COCc2c(-c3ccsc3)nnn2C1 (stereo unspecified)  -57.1%
5. Cn1cc(CNCC2(O)CCCN(Cc3ccc(F)c(F)c3)C2=O)cn1 (stereo unspecified)  -34%
6. c1ccc(-c2cc(CN3CCc4cncnc4C3)on2)cc1  -28%
7. Nc1ccnc(N2CCC(c3nccn3CC3CC3)CC2)n1  -16.3%
8. CN(C)S(=O)(=O)N1CCC(c2c(C(N)=O)sc3ccccc23)C1 (stereo unspecified)  -11.4%
9. CC(C)Cc1cc(C(=O)NCC(O)CN2CCCCCC2)on1 (stereo unspecified)  -8.47%
10. COCC(=O)N1CCc2nc(C(=O)N(C)C)sc2CC1  -6.46%
11. COC(=O)CCC(=O)N1CCc2nc(C(=O)N3CCOCC3)sc2CC1  -4.99%
12. O=C(Nc1ccc(F)cc1)C(c1ccccc1)N1CCOCC1 (stereo unspecified)  -3.94%
13. COC[C@@]12CCO[C@@H]1CCN(C(=O)COc1ccc(C)cc1)C2  -3.52%
14. O=C(O)c1cn(CC2CCCN(c3nccc4occc34)C2)nn1 (stereo unspecified)  -2.48%
15. CCn1ncc2c1C(COC)CN(Cc1ccc(F)cc1)C2 (stereo unspecified)  -2.35%
16. COc1nc2ccccc2cc1C1CC(=O)Nc2n[nH]c(C3CCC3)c21 (stereo unspecified)  -1.7%
17. Nc1nccnc1CC1CCCN(Cc2cccc3[nH]ccc23)C1 (stereo unspecified)  -1.16%
18. COCC1CN(Cc2ccsc2)Cc2cnn(C)c21 (stereo unspecified)  -0.371%
19. CC(=O)N1CCc2ccc(S(=O)(=O)N3CCCCC3C)cc21 (stereo unspecified)  -0.178%
20. CC(C)c1ccc(OCCC(=O)N2CCCC(C(N)=O)C2)cc1 (stereo unspecified)  4.18%
21. O=C1N(Cc2ccc(F)c(F)c2)CCCC1(O)CNCc1ccccn1 (stereo unspecified)  4.25%
22. Cc1cc(N2CCCC(c3nccnc3N(C)C)C2)ncn1 (stereo unspecified)  5.25%
23. CCc1nc(C2CCCN(C(=O)c3ccc4[nH]cnc4c3)C2)no1 (stereo unspecified)  5.7%
24. COCCNCC1(O)CCCN(Cc2ccc(F)c(F)c2)C1=O (stereo unspecified)  6.65%
25. COc1ccc(-c2cnc3c(c2)CN(C2CC2)C(=O)CCN3)cc1  7.09%
26. COc1cc(OC)c2nc(NCCN3CCNC3=O)cc(C)c2c1  7.92%
27. CCc1nnc2n1CCN(C(=O)c1ccc3c(c1)[nH]c(=O)n3C)C2  8.38%
28. CC(=O)N(C)C1CCN(c2ncc3c(n2)CCN3c2ccccc2)C1 (stereo unspecified)  9.4%
29. CS(=O)(=O)c1ccc2c(c1)N(C(=O)c1cccc(F)c1)CCC2  9.63%
30. O=C1N(Cc2cccc(F)c2F)CCCC1(O)CNC1CCCC1 (stereo unspecified)  11.5%
31. CCN(CC)C(=O)c1nc2c(s1)CCN(C(=O)CCC(=O)OC)CC2  12.7%
32. CS(=O)(=O)N1C[C@H]2CC[C@@H](C1)N(C(=O)CCn1cnc3ccccc31)C2  12.9%
33. CNC(=O)c1nc2c(s1)CCN(C(=O)Cc1ccc(OC)cc1)CC2  14.2%
34. COCCc1noc(CN2CCOC(CN(C)C)C2)n1 (stereo unspecified)  15.3%
35. Nc1cc(-c2cc[nH]n2)nc(N2CCCC2)n1  20.5%
36. COc1ccccc1CN1CCCC(Cc2nccnc2N)C1 (stereo unspecified)  21.1%
37. Cc1nc(C)n(CC2CN(CCC(=O)N3CCCCC3)CCO2)n1 (stereo unspecified)  21.5%
38. Cc1cc(-c2c[nH]nc2C2CCCCN2C(=O)c2ccccc2)on1 (stereo unspecified)  23%
39. CN(C)c1ncccc1CNC(=O)NCC(c1cccs1)N(C)C (stereo unspecified)  23.2%
40. Cc1nc(N[C@H]2COC[C@@H]2N2CCCCC2)c2c(C)nn(C)c2n1  24.8%
41. Nc1nccnc1CC1CCCN(Cc2c[nH]c3ccccc23)C1 (stereo unspecified)  24.8%
42. O=C(O)COc1ccc(CN2CCCC(CCc3ccccc3)C2)cc1 (stereo unspecified)  28.5%
43. CC(C)(C)Nc1c(C2CCN(C(=O)C(C)(C)C)CC2)nc2ccccn12  30.3%
44. Cn1cc(CN2C[C@@H]3COC[C@]3(CNC(=O)c3ccsc3)C2)cn1  34.7%
45. CN(C)Cc1cn(CC2CCCN(c3nccc4occc34)C2)nn1 (stereo unspecified)  34.9%
46. O=C1NC2(Cc3ccccc31)CN(CC1CCOCC1)C2  35%
47. Cn1cc(CN2CCC[C@]3(C[C@@H](Oc4ncccc4F)CO3)C2)cn1  35.5%
48. O=C1C[C@H]2[C@@H](CCN2C(=O)Cc2cccs2)N1Cc1ccncc1  37.1%
49. Cn1ccnc1CN1CCCC(CCc2ccc(F)c(F)c2)C1 (stereo unspecified)  37.7%
50. O=C1N(Cc2cccc(F)c2F)CCCC1(O)CNCc1ccccc1 (stereo unspecified)  40.4%
51. COc1ccccc1N1CCN(Cc2nccc(OC)c2OC)CC1=O  40.7%
52. C=C(C)CNCC1(O)CCCN(Cc2ccc(F)c(F)c2)C1=O (stereo unspecified)  41.7%
53. CCn1ncc2c1C(COC)CN(Cc1ccc(OC)cc1)C2 (stereo unspecified)  42.1%
54. COc1ccc(CN2CC(=O)N(c3ccc(C)cc3)CC2C)cc1O (stereo unspecified)  43.2%
55. COc1cc(CN2CC(=O)N(c3ccc(C)cc3)CC2C)cc(OC)c1 (stereo unspecified)  46.6%
56. Cc1ccnc(N2CCCC(c3nncn3C3CC3)C2)n1 (stereo unspecified)  46.6%
57. Cc1cc(N2CCCC(c3nncn3C3CC3)C2)ncn1 (stereo unspecified)  53.5%
58. CC(=O)N1CCCc2ccc(S(=O)(=O)N3CCCCC3C)cc21 (stereo unspecified)  54.4%
59. COC(=O)CCC(=O)N1CCc2nc(C(=O)N3CCCCC3)sc2CC1  57.1%
60. c1cc2occc2c(N2CCCC(c3nncn3C3CC3)C2)n1 (stereo unspecified)  57.5%
61. CC(C)Cc1cc(C(=O)NC(C)(C)CN2CCCCCC2)on1  58.7%
62. O=C1N(Cc2ccc(F)c(F)c2)CCCC1(O)CNCc1cccnc1 (stereo unspecified)  60.9%
63. CCn1ncc2c1C(COC)CN(Cc1ccsc1)C2 (stereo unspecified)  62.6%
64. CCn1ncc2c1C(COC)CN(Cc1cnn(C)c1)C2 (stereo unspecified)  68.8%
65. O=C1N(Cc2ccc(F)c(F)c2)CCCC1(O)CNCC1CCCCC1 (stereo unspecified)  68.8%
66. O=C1N(Cc2cccc(F)c2F)CCCC1(O)CNCC1CCCCC1 (stereo unspecified)  69.1%
67. COc1ccnc(CN2CCCC(CCc3ccccc3)C2)c1OC (stereo unspecified)  75.7%
68. COc1cccc(OC)c1CN1CC(=O)N(c2ccc(C)cc2)CC1C (stereo unspecified)  76.8%
69. Nc1nccnc1CC1CCCN(Cc2ccnc3ccccc23)C1 (stereo unspecified)  78.7%
70. COC(=O)CCC(=O)N1CCc2nc(C(=O)N(C)C)sc2CC1  79.2%
71. COc1ccnc(CN2CCCC(CCc3ccc(F)cc3)C2)c1OC (stereo unspecified)  94.8%
